Shown are actives, neighbours in structure and some others; about 7.3% of the full set was active somewhere.
SMN2 splice up: enhancers of SMN2 splice variant expression. actives 2.8% (n = 210,000). HEK293 SMN2-luciferase splicing reporter, luminescence, 30-36 h. Potency, µM (titrated, usually from 46.1 µM), actives largely listed as activators; note: nearly all actives have a fitted effect of over 55% in size
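qHTS luciferase splicing reporter: luminescence rises when SMN2 exon 7 is included in transfected HEK293 cells. Compound exposure lasted 30-36 h at 37C, with 4.5 mM final sodium butyrate as control, followed by a ONE-Glo read.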
Rab9 prom act: activators of Rab9 promoter; Huh7 Rab9 promoter-luciferase reporter, luminescence, 24 h; Potency, µM (series often up to 9.22 µM), usual class: activators; actives 2.8% (n = 320,000); AID 485297; note: nearly all actives have a fitted effect of over 60% in size
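Steps: seed 1500 Huh7 Rab9-luc cells per well, rest 2 h at 37 °C; add compound in DMSO; incubate 24 h; add luciferase reagent, 10 min ambient; read luminescence.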
uPA surface inh: blocks generation of uPA at the cell surface | cell surface uPA generation assay, qHTS | actives 0.31% (n = 330,000) | Potency, µM (doses to about 38.3 µM), most hits filed as inhibitors; active = well fitted inhibition curve with a large enough effect; inconclusive = small, poorly fitted or top-dose-only effect; inactive = no such curve, though single readings can be large or run the other way; tested in mouse RAW 264.7 cells; note: nearly all actives have a fitted effect of over 55% in size
FLuc counter: counter-screen for miR-21 project: firefly luciferase inhibitors or activators | P08659 | actives 6.9% (n = 360,000) | AID 588342 | Potency, µM (titrated, usually from 57.5 µM), actives largely listed as inhibitors | purified FLuc, Km substrates, luminescence inhibition; note: nearly all actives have a fitted effect of over 55% in size
Target sequence (P08659 whole entry, looked up): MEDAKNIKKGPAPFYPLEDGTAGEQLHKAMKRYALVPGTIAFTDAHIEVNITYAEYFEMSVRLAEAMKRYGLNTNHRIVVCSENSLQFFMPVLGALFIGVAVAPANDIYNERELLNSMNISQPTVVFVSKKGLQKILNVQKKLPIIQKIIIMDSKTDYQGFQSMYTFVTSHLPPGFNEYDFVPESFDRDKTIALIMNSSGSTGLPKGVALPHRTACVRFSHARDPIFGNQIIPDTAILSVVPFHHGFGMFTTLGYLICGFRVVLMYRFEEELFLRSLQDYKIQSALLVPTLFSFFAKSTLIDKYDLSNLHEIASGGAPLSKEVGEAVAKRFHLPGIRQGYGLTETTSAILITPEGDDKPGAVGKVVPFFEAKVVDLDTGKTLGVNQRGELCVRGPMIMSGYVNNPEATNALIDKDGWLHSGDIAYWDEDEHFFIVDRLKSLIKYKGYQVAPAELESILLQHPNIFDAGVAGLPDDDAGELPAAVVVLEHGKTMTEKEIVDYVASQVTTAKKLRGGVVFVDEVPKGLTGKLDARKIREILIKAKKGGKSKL
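Biochemical qHTS of compounds, final roughly 60 µM downward over six points, against 10 nM purified firefly luciferase using Km concentrations of substrates (10 uM D-luciferin, 10 uM ATP) in Tris acetate pH 7.5 buffer; luminescence output.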
ELG1 genotoxic: induces genotoxicity in HEK293T cells with luciferase-tagged ELG1; AID 504466; HEK293T ELG1-luciferase reporter, luminescence, 16 h; actives 1.3% (n = 330,000); Potency, µM (titrated, usually from 46 µM), most hits filed as activators; note: nearly all actives have a fitted effect of over 60% in size
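HEK293T cells expressing luciferase-tagged ELG1 were treated with compound or DMSO for 16 hr at 37°C. Luciferase activity was then read after 30 min with ONE-Glo at room temperature; rising signal flags genetic stress.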
NPC1 prom act: activators of NPC1 promoter | actives 2.4% (n = 320,000) | Potency, µM (titrated, usually from 9.22 µM), hits mostly activators | Huh7 NPC1 promoter luciferase reporter, 24 h; note: nearly all actives have a fitted effect of over 60% in size
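In 1536-well qHTS, Huh7 cells harboring an NPC1 promoter–luciferase construct received compound for 24 h; activation was quantified by luminescence following luciferase reagent addition.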
Hits are given with their value; - = inactive; ? = inconclusive; . = no result given; [ ] = another dose, or the depositor's remark. Unless noted, calls come from the whole dose curve; as a rule, active = well fitted curve in the direction sought with a large enough effect; inconclusive = small, poorly fitted or top-dose-only effect, or another doubt; inactive = no such curve, though single readings can be large; an effect the other way counts as inactive or inconclusive.

SMILES | SMN2 splice up | Rab9 prom act | uPA surface inh | FLuc counter | ELG1 genotoxic | NPC1 prom act
CCOC(=O)c1cc2c(s1)-c1c(C)cccc1OC2 | - | ? | - | 13µM | ? | ?
Cc1cc(F)ccc1NC(=O)C(C(C)C)N1Cc2ccccc2C1=O (centres undefined) | . | . | . | - | . | .
O=C(Nc1nccs1)c1ccc(-c2ccc(F)cc2)o1 | 11.2µM | 3.55µM | - | 2.13µM | ? | 2.24µM
O=c1oc2ccccc2cc1O | - | . | . | . | . | .
COc1ccc(NC(=O)c2cc(-c3ccc4c(c3)OCO4)on2)cc1 | . | - | - | - | - | -
Cc1ccc(Cl)cc1NC(=O)NCc1cccn1Cc1ccc(F)cc1 | - | . | . | - | . | .
Cc1ccc(Cl)cc1NC(=O)C(C)n1nnc2sc3c(c2c1=O)CCCC3 (centres undefined) | - | . | . | - | . | .
O=C(CSc1nnc(NC(=O)c2ccc3c(c2)OCO3)s1)NCc1ccco1 | 4µM | 0.71µM | - | 0.76µM | ? | 1.1µM
CNc1oc(-c2ccc(Cl)cc2)nc1P(=O)(c1ccccc1)c1ccccc1 | - | - | - | - | - | -
Cc1ccc(Nc2ccc(-n3ccnc3)nn2)cc1C | - | - | - | 16.9µM | - | -
OB(O)c1ccc(Cl)s1 | - | . | . | . | . | .
C[N+]1([C@H](CO)Cc2c[nH]c3ccccc23)Cc2ccccc2C1 | -[9.22 µM] | . | . | . | . | .
Brc1ccc(-c2csc(/N=C/N3CCCC3)n2)cc1 | - | ? | - | 15.1µM | ? | -
COc1cc(OC)cc(-c2n[nH]c(=S)n2-c2ccc3c(c2)OCO3)c1 | - | - | - | - | - | -
CC(C)C(=O)Nc1ccccc1OCc1cc(=O)n2ccccc2n1 | . | . | . | - | . | .
COc1ccc(OCc2nnc(SCC(=O)Nc3cccc(Cl)c3)o2)cc1 | . | - | - | 19µM | - | -
O=C(Nc1ccccc1O)c1ccccc1O | - | - | - | 9.5µM | - | ?
NC(=O)C[C@@H](N)C(=O)O | - | . | . | . | . | .
CC(=O)Nc1nnc(SCc2ccc(C(=O)Nc3ccccc3F)cc2)s1 | - | - | - | - | - | -
N/C(=N\OC(=O)Cc1ccccc1)c1cccc(Br)c1 | - | - | - | 17µM | - | -
Cc1ccc(Nc2nc3ccccc3c3nnc(C)n23)cc1Cl | . | . | . | - | . | .
O=C(c1ccncc1)N1CCC[C@@]2(CCN(Cc3ccccc3)C2)C1 | - | . | . | . | . | .
c1csc(CSc2nnc3sc4ccccc4n23)c1 | 14µM | 3.2µM | - | 17µM | ? | ?
CCOC(=O)c1ccc(NC(=O)c2ccc(-c3cccc(Cl)c3C)o2)cc1 | - | . | . | - | . | .
Cc1ccc(C(=O)O/N=C/c2c(C(F)(F)F)nn(C)c2Sc2ccc(Cl)cc2)cc1 | - | - | - | ? | - | -
SMILES | SMN2 splice up | Rab9 prom act | uPA surface inh | FLuc counter | ELG1 genotoxic | NPC1 prom act
C=CCn1c(NC(=O)c2ccccc2)nc2ccccc21 | . | ? | - | 24µM | - | ?
CCCC(CCC)C(=O)Nc1cc(-c2cn3cccnc3n2)ccc1OC | . | . | . | - | . | .
COc1ccc2cc(-c3ccccc3)ncc2c1 | . | 0.45µM | ? | 0.54µM | 2.9µM | 0.56µM
CCc1cccc(NC(=O)COc2cc(=O)n(CC)c3ccccc23)c1 | - | . | . | - | . | .
COc1ccc(NC(=O)CSc2cn(CC(=O)N3CCOCC3)c3ccccc23)cc1OC | . | . | . | - | . | .
c1ccc(-c2noc(-c3ccc4c(c3)OCO4)n2)cc1 | 5µM | 0.28µM | - | 0.48µM | 0.41µM | 0.45µM
Nn1c(SCc2c(F)cccc2F)nnc1-c1ccccn1 | . | 3.2µM | - | 13µM | 16µM | 2µM
COc1ccc(C(c2sc3ncnn3c2O)N2CC(C)OC(C)C2)cc1OC (centres undefined) | - | - | - | 19µM | - | -
COc1cc(OC)c(NC(=O)CSCc2nc(-c3ccc(OC)c(OC)c3)no2)cc1Cl | . | . | . | - | . | .
COc1ccc(C(=O)N2CCc3ccccc32)cc1 | 11.2µM | ? | - | ? | ? | -
Cn1nnc2c(N3CCN(c4ccc(F)cc4)CC3)ncnc21 | . | . | . | - | . | .
COc1ccc(NC(=O)COC(=O)c2ccc3ccccc3n2)cc1 | . | - | - | - | - | -
O=C(Nc1ccccc1F)Nc1cccc2ccc(O)cc12 | . | ? | - | 16.9µM | - | -
CCOC(=O)c1cn(-c2c(Cl)cccc2Cl)c2cc(Cl)c([N+](=O)[O-])cc2c1=O | - | - | 8.91µM | - | - | -
O=C(NC1CCCCC1)c1cc(-c2cccs2)on1 | . | 2µM | - | ? | ? | 3.2µM
O=C(Nc1ccc(C2SCCS2)cc1)c1ccccc1 | . | 1.4µM | - | 0.85µM | ? | 1.1µM
Cc1ccc(OCC(=O)Nc2cccc(-c3nc4ccccc4s3)c2)cc1 | . | . | . | 9.53µM | . | .
N=C1C2=C3Sc4ccccc4N3CCCC2=NN1c1cccc(S(=O)(=O)O)c1 | . | - | - | 19µM | - | -
COC(=O)c1cc2occc2n1Cc1nc(-c2cccc(Br)c2)oc1C | - | . | . | - | . | .
Cc1c(C(=O)N(C)C)sc2c1c(=O)n(-c1ccc(F)cc1)c(=O)n2Cc1cc(=O)n2ccccc2n1 | . | . | . | - | . | .
O=C(O)c1ccc(N/N=C/c2ccc(-c3ccc(Cl)cc3Cl)o2)cc1 | . | - | ? | 0.95µM | ? | ?
O=C1c2ccccc2C(=O)C1c1ccncc1 | 7.9µM | 0.5µM | - | 3.4µM | 3.2µM | 1.3µM
O=C(N/N=C/c1c[nH]c2ccccc12)c1cccs1 | . | ? | - | 9.53µM | 23.1µM | ?
O=C(OCC(=O)N1CCCC1)c1ccccc1OCc1ccccc1 | 13µM | - | - | 17µM | ? | -
CCc1ccc(Oc2c(C(F)(F)F)oc3c(CN4CCN(C)CC4)c(O)ccc3c2=O)cc1 | - | . | . | - | . | .
SMILES | SMN2 splice up | Rab9 prom act | uPA surface inh | FLuc counter | ELG1 genotoxic | NPC1 prom act
CCOC(=O)c1[nH]c(C)c(CCC(=O)N2CCN(c3ccc(OC)cc3)CC2)c1C | . | . | . | - | . | .
CC(=O)Nc1ccc(-c2nc3ccccc3c(=O)o2)cc1 | . | - | - | 2.7µM | - | -
COc1ccc(-c2cc(-c3ccccc3O)[nH]n2)cc1 | . | 3.2µM | - | 0.85µM | ? | 1.8µM
CCOc1ccc(NC(=O)c2sc3nc4n(c(=O)c3c2C)CCCC4)cc1 | . | . | . | - | . | .
COc1cc(-c2noc(C)c2-c2ccc3[nH]ccc3c2)cc(OC)c1OC | . | - | 0.562µM | - | - | -
CCOC(=O)c1cc(-c2ccccc2)n(CC(=O)N(C)c2ccc(OC)cc2)c1C | . | . | . | - | . | .
CCOC(=O)CSc1nc(-c2ccc3c(c2)OCO3)ccc1C#N | - | 0.79µM | - | 5.4µM | ? | 2.5µM
COCc1nnc(NC(=O)c2cccs2)s1 | - | - | - | - | - | -
Cc1cc(C)n2nc(C(=O)NCc3ccccc3)cc2n1 | - | - | . | - | - | -
